Measured values: PubChem BioAssay (Tox21)
“And” between values parts separate entries of the source, which are not always exact repeats. Identical values can stand only once. Inconclusive results are not listed. More than one record can exist for a structure, and the calls need not agree. The source made the active and inactive calls. Unless noted, calls come from the whole dose curve; as a rule, active = well fitted curve in the direction sought with a large enough effect in the repeat runs; inconclusive = weak or mixed curves; inactive = no such curve, though single readings can be large; an effect the other way counts as inactive or inconclusive.

What was measured:
[1] = qHTS assay to identify small molecule agonists of the RXR signaling pathway - cell viability counter screen (AID 1159529); note: nearly all actives have a fitted effect of over 50% in size; note: potency is the fitted concentration of half-maximal effect
Method in brief: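 Tox21 10K compounds were tested for cytotoxicity against GeneBLAzer RXR-alpha HEK 293T cells grown in 2% charcoal-stripped FBS. Exposure lasted 16 hr at 37 C, 5% CO2; viability read by CellTiter-Glo luminescence.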

[2] = qHTS assay to identify small molecule antagonists of the retinoid acid receptor (RAR) signaling pathway - cell viability counter screen (AID 1159551); note: nearly all actives have a fitted effect of over 35% in size; note: potency is the fitted concentration of half-maximal effect
Method in brief: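 ATP-based viability, C3RL4 cells, 6 h at 37 C with 1 uM final retinol co-added after compound; luminescence read 30 min post CellTiter-Glo, RT.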

[3] = qHTS assay to identify small molecule antagonists of the estrogen related receptor (ERR) signaling pathway from Tox21 library - cell viability counter screen (AID 1224834); note: nearly all actives have a fitted effect of over 30% in size; note: potency is the fitted concentration of half-maximal effect
Method in brief: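 Compounds in DMSO were pinned onto ERR cells that had been incubated for 6 h, and the plates were held at 37 C for 17.5 h. CellTiter-Fluor reagent was then added and fluorescence was measured after 30 min.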

[4] = qHTS assay to identify small molecule agonists of the constitutive androstane receptor (CAR) signaling pathway - cell viability counter screen (AID 1224836); note: nearly all actives have a fitted effect of over 45% in size; note: potency is the fitted concentration of half-maximal effect
Method in brief: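 Fluorescence from CellTiter-Fluor indicates live cells after 23 h exposure. The human hepatoma line expresses hCAR and a CYP2B6-2.2kb reporter. Incubation medium contains 0.75 uM PK11195 (final).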

[5] = qHTS assay to identify small molecule antagonists of the constitutive androstane receptor (CAR) signaling pathway - cell viability counter screen (AID 1224837); note: nearly all actives have a fitted effect of over 45% in size; note: potency is the fitted concentration of half-maximal effect
Method in brief: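 Cells are seeded, rested 4 hr at 37 C/5% CO2, dosed with compound (15-point series) and 50 nM CITCO, incubated a further 23 hr, and then CellTiter-Fluor reagent is added before fluorescence is read. The line is HepG2 with stable hCAR and CYP2B6-2.2kb.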

[6] = target: Nuclear receptor subfamily 1 group I member 3 (Homo sapiens) (UniProt Q14994); experiment: qHTS assay to identify small molecule antagonists of the constitutive androstane receptor (CAR) signaling pathway (AID 1224838);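 note: HepG2 cells stably expressing hCAR with CYP2B6 luciferase reporter stimulated by CITCO; nearly all actives have a fitted effect of over 40% in size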; note: potency is the fitted concentration of half-maximal effect; for activity, negative = inhibition: % is set by controls: 0 for no effect and ±100 for the full control effect
Nuclear receptor subfamily 1 group I member 3 (Homo sapiens), sequence (Q14994 whole entry, looked up): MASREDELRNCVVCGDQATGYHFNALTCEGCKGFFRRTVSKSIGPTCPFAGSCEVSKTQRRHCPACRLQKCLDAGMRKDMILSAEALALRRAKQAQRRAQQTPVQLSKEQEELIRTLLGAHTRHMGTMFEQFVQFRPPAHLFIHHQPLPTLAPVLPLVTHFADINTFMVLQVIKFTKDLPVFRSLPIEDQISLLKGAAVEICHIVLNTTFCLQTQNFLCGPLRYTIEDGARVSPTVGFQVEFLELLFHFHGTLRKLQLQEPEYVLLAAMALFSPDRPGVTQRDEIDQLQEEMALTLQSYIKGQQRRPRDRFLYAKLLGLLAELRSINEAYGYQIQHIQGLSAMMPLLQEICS
Method in brief: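 Luminescence from a CYP2B6-2.2kb promoter reporter in hCAR-expressing HepG2 cells reflects CAR signaling. Cells received compounds at 15 concentrations and 50 nM CITCO (final), then incubated 24 h at 37 C/5% CO2.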

[7] = qHTS assay to identify small molecule antagonists of the estrogen related receptor signaling pathway with the pleiotropic PPARgamma coactivator (PGC) from Tox21 10K library - cell viability counter screen (AID 1224840; active = well fitted cell-killing curve with a large enough effect in the repeat runs, not every such curve was filed as active; note: nearly all actives have a fitted effect of over 40% in size; note: potency is the fitted concentration of half-maximal effect)
Method in brief: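 Cell viability is measured by CellTiter-Fluor fluorescence in PGC/ERR cells that receive compounds after a 6-hour attachment period and are then incubated 17.5 hours at 37 C.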

[8] = target: Thyrotropin receptor (Homo sapiens) (UniProt P16473); experiment: qHTS assay to identify small molecule agonists of the thyroid stimulating hormone receptor (TSHR) signaling pathway (AID 1224843; calls by dose curve; note: nearly all actives have a fitted effect of over 45% in size; note: potency is the fitted concentration of half-maximal effect; for activation: % is set by controls: 0 for no effect and ±100 for the full control effect)
Thyrotropin receptor (Homo sapiens), sequence (P16473 whole entry, looked up): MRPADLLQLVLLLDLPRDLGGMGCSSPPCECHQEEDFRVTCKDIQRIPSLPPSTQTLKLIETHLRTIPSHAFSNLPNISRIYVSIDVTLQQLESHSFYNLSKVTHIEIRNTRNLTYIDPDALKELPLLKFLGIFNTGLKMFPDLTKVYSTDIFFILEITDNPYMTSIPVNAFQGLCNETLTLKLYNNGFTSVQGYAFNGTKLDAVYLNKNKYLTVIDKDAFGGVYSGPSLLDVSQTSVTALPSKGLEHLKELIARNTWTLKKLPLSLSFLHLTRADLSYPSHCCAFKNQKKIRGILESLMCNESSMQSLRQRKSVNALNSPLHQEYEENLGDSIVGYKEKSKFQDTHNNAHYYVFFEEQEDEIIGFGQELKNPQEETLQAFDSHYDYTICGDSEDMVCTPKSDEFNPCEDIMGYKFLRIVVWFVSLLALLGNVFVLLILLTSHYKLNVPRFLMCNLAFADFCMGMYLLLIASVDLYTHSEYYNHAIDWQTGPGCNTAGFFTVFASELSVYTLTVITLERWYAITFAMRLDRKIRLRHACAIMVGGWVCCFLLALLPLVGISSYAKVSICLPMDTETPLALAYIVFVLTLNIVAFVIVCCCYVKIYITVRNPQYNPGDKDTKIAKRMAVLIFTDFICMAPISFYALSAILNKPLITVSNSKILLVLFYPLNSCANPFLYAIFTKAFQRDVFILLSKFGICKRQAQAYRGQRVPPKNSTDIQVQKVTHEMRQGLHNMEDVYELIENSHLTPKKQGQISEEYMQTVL
Method in brief: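 Using 15 concentrations per compound in triplicate, cAMP production was monitored in TSHR-HEK293 cells after 30 min compound incubation at RT; HTRF reagents followed, with fluorescence intensity recorded after 1 h.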

[9] = qHTS assay to identify small molecule antagonists of the retinoic acid receptor (RAR) signaling pathway (AID 1159552; note: % is set by controls: 0 for no effect and ±100 for the full control effect; nearly all actives have a fitted effect of over 50% in size)
Method in brief: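 Overnight-plated C3RL4 reporter cells get compound, then retinol to 1 uM final; plates sit 6 hr at 37 C, 5% CO2. A luciferase reagent is added and light output recorded after 30 min at room temperature.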

[10] = qHTS assay to identify small molecule agonists of the retinoic acid receptor (RAR) signaling pathway (AID 1159553); note: potency is the fitted concentration of half-maximal effect
Method in brief: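 Quantitative high-throughput format: the Tox21 10K library was tested on C3RL4 RARE-luciferase cells for 6 hr at 37 C and 5% CO2, with luminescence measured after a 30 min room-temperature reagent step.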

[11] = target: Luciferin 4-monooxygenase (Photinus pyralis) (UniProt P08659); experiment: qHTS assay to identify small molecule inhibitors of firefly luciferase (AID 1224835); note: nearly all actives have a fitted effect of over 25% in size; note: potency is the fitted concentration of half-maximal effect
Luciferin 4-monooxygenase (Photinus pyralis), sequence (P08659 whole entry, looked up): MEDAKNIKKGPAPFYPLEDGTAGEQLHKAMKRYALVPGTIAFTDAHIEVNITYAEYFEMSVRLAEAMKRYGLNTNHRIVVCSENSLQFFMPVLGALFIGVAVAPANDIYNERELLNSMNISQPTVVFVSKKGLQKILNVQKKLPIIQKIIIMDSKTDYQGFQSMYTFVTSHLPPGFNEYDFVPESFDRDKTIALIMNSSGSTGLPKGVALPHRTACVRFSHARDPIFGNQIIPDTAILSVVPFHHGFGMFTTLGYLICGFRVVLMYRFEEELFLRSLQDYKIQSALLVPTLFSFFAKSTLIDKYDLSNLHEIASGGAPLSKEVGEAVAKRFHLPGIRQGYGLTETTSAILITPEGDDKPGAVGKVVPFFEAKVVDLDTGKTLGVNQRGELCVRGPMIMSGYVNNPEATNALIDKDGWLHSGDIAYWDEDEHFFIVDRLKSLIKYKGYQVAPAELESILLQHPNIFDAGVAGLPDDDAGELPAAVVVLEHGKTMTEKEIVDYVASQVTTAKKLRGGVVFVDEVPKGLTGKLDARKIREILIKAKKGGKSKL
Method in brief: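 Quantitative HTS format; KM concentrations of both substrates. Purified P. pyralis FLuc activity quantified from luminescence images.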

[12] = target: Nuclear receptor subfamily 1 group I member 3 (Homo sapiens) (UniProt Q14994); experiment: qHTS assay to identify small molecule agonists of the constitutive androstane receptor (CAR) signaling pathway (AID 1224839); note: potency is the fitted concentration of half-maximal effect; nearly all actives have a fitted effect of over 15% in size
Method in brief: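 Stable hCAR/CYP2B6-2.2kb HepG2 line in DMEM with 10% FBS; compounds (15 concentrations) and 0.75 uM PK11195 final, 24 h at 37 C/5% CO2, then ONE-Glo luminescence after 30 min.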

[13] = qHTS assay to identify small molecule agonists of the estrogen related receptor signaling pathway with the pleiotropic PPARgamma coactivator (PGC) from Tox21 10K library (AID 1224842); note: % is set by controls: 0 for no effect and ±100 for the full control effect; nearly all actives have a fitted effect of over 15% in size
Method in brief: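 PGC/ERR reporter cells (NTP line) were seeded 2,000 per well, rested 6 h at 37 C/5% CO2, then pin-dosed with compounds in DMSO for 18 h at 37 C; luciferase read by One-Glo luminescence after 30 min at room temperature.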

CCCC[P+](CCCC)(CCCC)CCCC
inactive: Potency [1] | Potency [2] | Potency [3] | Potency [4] | Potency [5] | Potency [6] | Potency [7] | Potency [8]

CNNCc1ccc(C(=O)NC(C)C)cc1
inactive: Potency [1] | Potency [2] | Potency [3] | Potency [4] | Potency [5] | Potency [6] | Potency [7] | Potency [8]

Nc1ccc2c(c1)CN1C(=O)c3ccccc3C1=N2
active: Potency [2] 14.6 µM | Potency [10] 0.366 µM | Potency [11] 0.213 µM | Potency [12] 0.184 µM
inactive: activity, negative = inhibition [9] -41% [at 19 µM] | activity, negative = inhibition [6] -44.6% [at 19 µM] | activation [8] -0.704% [at 19 µM]

OC[C@H]1O[C@H](O[C@]2(CCl)O[C@H](CCl)[C@@H](O)[C@@H]2O)[C@H](O)[C@@H](O)[C@H]1Cl
inactive: Potency [1] | Potency [2] | Potency [3] | Potency [11] | Potency [4] | Potency [5] | Potency [7] | Potency [8]

CN1CCC[C@H]1c1cccnc1
inactive: Potency [1] | Potency [2] | Potency [3] | Potency [11] | Potency [4] | Potency [5] | Potency [6] | Potency [7]

Cc1ccc(S(=O)(=O)O)cc1
inactive: Potency [1] | Potency [2] | Potency [3] | Potency [4] | Potency [5] | Potency [7]

CN1[C@@H]2CC(OC(=O)[C@H](CO)c3ccccc3)C[C@H]1[C@@H]1O[C@@H]12 (some centres undefined)
inactive: Potency [1] | Potency [2] | Potency [3] | Potency [11] | Potency [4] | Potency [5] | Potency [6] | Potency [7] | Potency [8]

CCc1nc(N)nc(N)c1-c1ccc(Cl)cc1
inactive: Potency [2] | Potency [11] | Potency [4] | Potency [5] | Potency [7]
active: Potency [6] 1.75 µM and 3.06 µM

O=CC(=O)c1ccccc1
active: Potency [6] 68.7 µM | Potency [8] 27.3 µM
inactive: Potency [1] | Potency [9] | Potency [3] | Potency [11] | Potency [4] | Potency [5] | Potency [7]

CN1CCc2cccc3c2[C@H]1Cc1ccc(O)c(O)c1-3
active: Potency [1] 18.3 µM | Potency [2] 69.3 µM | Potency [3] 27.6 µM and 22.8 µM and 26.6 µM | Potency [4] 49.1 µM and 22.8 µM | Potency [5] 49.1 µM and 22.8 µM | Potency [7] 30.9 µM and 22.8 µM
inactive: Potency [11] | Potency [6] | Potency [13]

CC1(C)S[C@@H]2[C@H](NC(=O)[C@H](N)c3ccccc3)C(=O)N2[C@H]1C(=O)O
inactive: Potency [1] | Potency [2] | Potency [3] | Potency [11] | Potency [4] | Potency [5] | Potency [7] | Potency [8]

Nc1ccc(S(N)(=O)=O)cc1
27.4 µM (active) and inactive: Potency [6]
inactive: Potency [1] | Potency [2] | Potency [3] | Potency [4] | Potency [5] | Potency [7] | Potency [8]
